Screening results as filed in PubChem.
Only some compounds are listed: those with a hit (about 3.8% of all), similar ones and a draw of the others.
FGF22 binding: FGF22 (human) thermal shift binding; Q9HCT0; recombinant FGF22 thermal shift, SYPRO orange fluorescence; percent of sucrose octasulfate shift, DMSO zero; activity (Tm shift, normalised), % at 9.99 µM; 1.5% of 340,000 active; AID 651658;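 active = mean Tm shift, scaled 0 neutral to 100 positive control, at about 1.3% or above, every replicate too, limit read from the data; inconclusive = no clear call, values can overlap the other calls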
Target sequence (Q9HCT0 whole entry, looked up): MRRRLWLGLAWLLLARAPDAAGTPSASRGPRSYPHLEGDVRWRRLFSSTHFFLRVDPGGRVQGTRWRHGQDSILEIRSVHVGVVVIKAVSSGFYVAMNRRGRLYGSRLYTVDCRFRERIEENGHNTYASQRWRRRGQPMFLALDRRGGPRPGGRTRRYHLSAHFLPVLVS
ADAM10 inh: inhibits human ADAM10; O14672; recombinant ADAM10, EDANS/DABCYL FRET peptide cleavage, 3 h; inhibition, % at 7 µM; 0.62% of 370,000 active; AID 720582;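 active = inhibition above a per-campaign cutoff equal to the mean of compounds falling between control-based bounds plus 3 SD, cut at about 20% in these data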;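 note: 0% = DMSO wells while the 100% control is not disclosed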
KLK7 zymogen act: activators of human kallikrein-7 zymogen; P49862; 0.9% of 370,000 active; purified proKLK7, EDANS-DABCYL substrate fluorescence; 100% is mature enzyme control, 0% vehicle; activation, % at 7 µM; AID 652039;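 active = activation above the mean of all tested compounds plus 3 SD, computed per campaign excluding outliers beyond control limits, cut at about 13% in these data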
Target sequence (P49862 whole entry, looked up): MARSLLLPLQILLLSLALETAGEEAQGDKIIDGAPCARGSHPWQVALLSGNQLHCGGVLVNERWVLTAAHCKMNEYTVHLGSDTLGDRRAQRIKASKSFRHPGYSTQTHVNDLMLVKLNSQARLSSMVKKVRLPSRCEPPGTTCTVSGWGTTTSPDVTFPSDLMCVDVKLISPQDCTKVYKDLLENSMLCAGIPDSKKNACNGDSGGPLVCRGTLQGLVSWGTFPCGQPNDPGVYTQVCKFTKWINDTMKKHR
Ecoli rRNA inh: selective bacterial rRNA inhibition in E. coli; E. coli WT GFP vs humanized-ribosome RFP mutants, fluorescence, 24 h; active compounds read low; DMSO median 0, no signal -100; GFP signal change (wild-type ribosome), % (no concentration beside the values); 1.6% of 350,000 active; AID 720706;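 active = significant combined selectivity score with lowered wild-type GFP, culture density cut under 30%, mutant RFP and density less affected; inactive = any of these conditions unmet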
ADAM17 inh: inhibits human ADAM17; P78536; recombinant ADAM17, EDANS/DABCYL FRET peptide cleavage; inhibition, % at 6.95 µM; 0.83% of 370,000 active;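 active = inhibition above the mean of compounds lying between control limits plus 3 SD, set per campaign, cut at about 8.5% in these data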;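 note: 0% = DMSO-only wells as the low control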
AID977621: wild-type E. coli growth inhibition versus H69 humanized strain – H69 mutant RFP, wild-type GFP, cherry-pick, dose response. activity change, negative = inhibition at 50 µM. 1,900 tested, under 10 active. shares compounds with Ecoli rRNA inh. fluorescence, 24 h. AID 977621;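 active = Wild-type ribosome reporter drop at least double the humanized mutant ribosome reporter drop, growth loss under a set limit; inconclusive = no clear call, values can overlap the other calls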;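 note: wild-type GFP and H69 mutant RFP strains grown together 50/50 in each well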
AID977628: growth of wild-type and h24-humanized E. coli strains – h24 mutant RFP vs wild-type GFP, cherry-pick, dose response; shares compounds with Ecoli rRNA inh; E. coli WT GFP strain growth, fluorescence, 24 h; activity change, negative = inhibition at 50 µM; 1,900 tested, under 10 active; AID 977628;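 active = compound lowering the normal-ribosome reporter at least twice as much as the humanized-ribosome reporter, growth loss under a set limit; inconclusive = no clear call, values can overlap the other calls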;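 note: wild-type GFP and h24 humanized RFP strains co-cultured 1 to 1 per well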
An asterisk follows results filed as active; ? = inconclusive; . = no result given.

SMILES	FGF22 binding	ADAM10 inh	KLK7 zymogen act	Ecoli rRNA inh	ADAM17 inh	AID977621	AID977628
CC(=O)c1ccc(NC(=O)c2ccc([N+](=O)[O-])o2)cc1	0	0	0	-15*	-1	.	-6
O=Cc1ccc(O)c(O)c1	0	-7	0	9	-5	.	.
O=C(COC(=O)CCC(=O)c1ccc(F)cc1)NCCc1ccccc1	0	-8	0	-21*	-2	-11	.
CN1CCN(C(=O)c2cc3sc4ccccc4c3s2)CC1	0	-16	0	-24*	-10	.	?
CCS(=O)(=O)Nc1ccc2c(c1)C(=O)N(C)C[C@H](OC)[C@@H](C)CN(C(C)=O)[C@H](C)CO2	0	.	.	5	.	.	.
COc1ccccc1NC(=O)CSc1ncc(CO)n1Cc1ccc(F)cc1	0	-2	-1	-20*	-2	-15	-14
COc1ccc(NC(=O)Nc2ccc3c(c2)[C@H]2C[C@@H](CC(=O)N(C)C)O[C@@H](CO)[C@H]2O3)cc1	0	.	.	3	.	.	.
C[C@@H]1CN([C@H](C)CO)C(=O)c2cc(NC(=O)CCC(F)(F)F)ccc2O[C@@H](C)CCCCO[C@H]1CN(C)Cc1ccc(Cl)c(Cl)c1	0	.	.	3	.	.	.
O=C(O)c1ccc(Cl)c(S(=O)(=O)Nc2ccccc2Cc2ccccc2)c1	0	7	-1	-19*	-4	.	?
CCOC(=O)c1cc(-c2ccc(OC)cc2)n[nH]1	0	-4	-1	-25*	-4	-24	-13
COc1ccccc1N(C)S(=O)(=O)c1ccc(Cl)c(C(=O)NC2=NCCS2)c1	0	8	0	-30*	-1	-15	?
Cc1ccc(NC(=O)c2sc3ncn(CC(=O)N4CCN(c5ccccn5)CC4)c(=O)c3c2C)cc1Cl	0	-3	0	12	-3	.	.
CN(c1ccccc1)S(=O)(=O)c1ccc(NC(=O)c2ccccc2)cc1	.	4	0	.	3	.	.
COc1ccc(CNC(=O)C[C@@H]2CC[C@@H](NC(=O)c3cccc(F)c3)[C@H](CO)O2)cc1	0	.	.	1	.	.	.
Cc1cc(C)c(NC(=O)C(C)c2cccc(C(=O)c3ccccc3)c2)c(C)c1 (centres undefined)	0	-3	0	-17*	-3	-2.7	.
CO[C@H]1CN(C)C(=O)c2ccc(NC(=O)C3CC3)cc2OC[C@H](C)N(C(C)=O)C[C@@H]1C	.	.	.	4	.	.	.
COCc1c(C#N)c(NCCc2ccc(F)cc2)nc(C)c1[N+](=O)[O-]	0	9	0	-17*	3	-13	-12
COc1ccc(NC(=O)N(C)C[C@@H]2OCCCC[C@@H](C)Oc3ccc(NS(=O)(=O)c4ccc(Cl)cc4)cc3C(=O)N([C@@H](C)CO)C[C@H]2C)cc1	0	.	.	0	.	.	.
C[C@H](CO)N1C[C@H](C)[C@H](CN(C)Cc2cncnc2)Oc2cc(C#CC3CCCC3)ccc2S1(=O)=O	0	.	.	-2	.	.	.
CCC(C(=O)Nc1cccc(OC)c1)n1nc(C)c2c(C)n(-c3ccccc3)nc2c1=O (centres undefined)	0	-16	0	-1	0	.	.
O=C(Cc1coc2ccc3ccccc3c12)NCc1ccccc1	1	4	0	-26*	-1	-0.56	.
COC(=O)c1ccc(OCC(=O)c2ccccc2OC)cc1	.	-6	0	-23*	-3	3.2	-7
CCOc1ccccc1NC(=O)c1cc(SC)ccc1Cl	0	2	1	-30*	0	-13	-7.5
CC[C@H]1C/C=C\CCNC(=O)CCC(=O)N1	.	.	.	0	.	.	.
c1cc(-c2ccsc2)n2ccnc2c1	0	-404	-1	7	-122	.	.
SMILES	FGF22 binding	ADAM10 inh	KLK7 zymogen act	Ecoli rRNA inh	ADAM17 inh	AID977621	AID977628
COc1ccc(CN(C)C[C@@H]2OCCCC[C@H](C)Oc3ccc(NS(=O)(=O)c4ccc(OC)cc4)cc3C(=O)N([C@@H](C)CO)C[C@@H]2C)cc1	0	.	.	1	.	.	.
O=C(Nc1ccc(Cl)cn1)c1ccc([N+](=O)[O-])o1	43*	6	1	-21*	-1	-14	-12
CN(CC(=O)Nc1ccc(F)cc1)C(=O)COc1ccc([N+](=O)[O-])cc1Cl	0	-4	0	-24*	0	-16	-6.8
O=C(COC(=O)c1ccc(O)cc1)Nc1ccccc1	0	10	0	-21*	-4	-5	-0.61
CC12C=CC3(O1)C(C(=O)N(c1ccccc1)C3C(=O)NC1CCCC1)C2C(N)=O (centres undefined)	.	1	0	.	7	.	.
COc1ccc(CNC(=O)c2cc3c(=O)n4ccccc4nc3n(Cc3cccnc3)c2=N)cc1	.	-230	0	.	-74	.	.
COc1ccc(NC(=O)CNC(c2ccccc2)c2ccccc2)cc1Cl	0	0	0	2	6	.	.
CNC[C@H]1Oc2ncc(Br)cc2C(=O)N([C@H](C)CO)C[C@H]1C	0	.	.	0	.	.	.
CCN(Cc1ccccc1)C(=O)COC(=O)c1cc(Cl)nc(Cl)c1	0	-9	0	-35*	-6	-18	-4.4
C/C=C/c1ccc2c(c1)O[C@H](CN(C)C(=O)Nc1cccc(F)c1)[C@H](C)CN([C@H](C)CO)S2(=O)=O	0	.	.	0	.	.	.
CCc1nnc(NS(=O)(=O)c2ccc(NC(=O)c3cc(Cl)ccc3[N+](=O)[O-])cc2)s1	1	3	1	-21*	1	-18	.
CCN1/C(=c2/s/c(=C3/C(=O)N(c4ccccc4)N=C3C)n(CC)c2=O)C=Cc2ccccc21	0	-3	0	13	-2	.	.
O=S(=O)(Nc1cccc(-c2ccc(N3CCCCCC3)nn2)c1)c1ccc(F)cc1	0	7	0	-21*	-2	.	?
COc1ccc(NC(=O)N2CCCC2C(=O)NC23CC4CC(CC(C4)C2)C3)cc1 (centres undefined)	0	-6	1	1	-5	.	.
Brc1ccccc1Cn1c(-c2cncs2)nc2ccccc21	0	8	1	-9.4*	5	-1.9	-11
COC(=O)[C@]12C[C@H](CC(=O)NCc3cccc4ccccc34)C(=O)N(Cc3cccc4ccccc34)C1=C[C@H](C(C)(C)C)O[C@@H]2C	.	8	0	.	3	.	.
